# Laboratory results published in article PMC7862700, “An all-to-all approach to the identification of sequence-specific readers for epigenetic DNA modifications on cytosine”.
# How the values were obtained:
# Assay in all cases: DAPPL (digital affinity profiling via proximity ligation, sequencing); 10 mM Tris-HCl pH 7.5, 50 mM NaCl, 1 mM DTT, 4% glycerol, room temperature, 30 min; GST-TFs on glutathione beads, 16-mer random dsDNA library, 0.1% formaldehyde crosslink after washing; high values mean tight binding
# Settings in all cases: protein: recombinant; tags: N-terminal GST; dsDNA, one strand shown
# FLI1 = molecular target: T1, FLI1 (Homo sapiens, UniProt Q01543 1-452)
# T1 sequence: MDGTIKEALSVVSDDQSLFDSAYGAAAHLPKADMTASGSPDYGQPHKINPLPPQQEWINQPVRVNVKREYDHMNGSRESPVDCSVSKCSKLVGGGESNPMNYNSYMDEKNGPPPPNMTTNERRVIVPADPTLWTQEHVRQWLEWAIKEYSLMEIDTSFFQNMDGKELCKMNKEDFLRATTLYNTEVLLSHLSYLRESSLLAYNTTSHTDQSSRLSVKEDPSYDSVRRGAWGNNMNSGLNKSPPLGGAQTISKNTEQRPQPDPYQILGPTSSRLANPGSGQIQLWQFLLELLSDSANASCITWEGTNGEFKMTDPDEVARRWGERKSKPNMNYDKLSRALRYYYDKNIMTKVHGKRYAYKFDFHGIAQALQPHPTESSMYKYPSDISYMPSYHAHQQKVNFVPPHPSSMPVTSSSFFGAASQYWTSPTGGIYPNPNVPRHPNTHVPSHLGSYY
# Summary of the method: (§1)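 Pools of DNA-barcoded human transcription factors, expressed in yeast as GST fusions on glutathione beads and combined with a tag-only sample, were incubated with 200 nmole of a 16-mer random double-stranded DNA library. Incubation took 30 min at room temperature in Tris/NaCl/DTT/glycerol buffer and was followed by washing, 0.1% formaldehyde crosslinking, proximity ligation (BsaI/T4 ligase, 1 h, 37 °C), PCR amplification and sequencing on an Illumina NextSeq500. Binding signal is the ratio of a hexamer's read frequency for a factor to its frequency for the tag-only sample.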
# ELK1 = molecular target: T2, ELK1 (Homo sapiens, UniProt P19419 1-428)
# T2 sequence: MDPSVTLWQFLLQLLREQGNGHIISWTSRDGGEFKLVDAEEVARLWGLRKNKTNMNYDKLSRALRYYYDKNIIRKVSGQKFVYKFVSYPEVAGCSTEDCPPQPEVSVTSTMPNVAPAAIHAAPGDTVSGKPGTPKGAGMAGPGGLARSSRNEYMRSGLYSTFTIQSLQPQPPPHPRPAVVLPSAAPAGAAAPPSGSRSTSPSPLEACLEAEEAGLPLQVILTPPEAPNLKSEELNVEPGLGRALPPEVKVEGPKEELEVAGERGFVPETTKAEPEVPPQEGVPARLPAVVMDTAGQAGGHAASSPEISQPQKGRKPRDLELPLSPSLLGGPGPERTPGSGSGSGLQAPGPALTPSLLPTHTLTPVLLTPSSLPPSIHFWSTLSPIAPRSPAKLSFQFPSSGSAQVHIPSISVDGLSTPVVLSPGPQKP
# Summary of the method: as §1
# GABPA = molecular target: T3, GABPA (Homo sapiens, UniProt Q06546 1-454)
# T3 sequence: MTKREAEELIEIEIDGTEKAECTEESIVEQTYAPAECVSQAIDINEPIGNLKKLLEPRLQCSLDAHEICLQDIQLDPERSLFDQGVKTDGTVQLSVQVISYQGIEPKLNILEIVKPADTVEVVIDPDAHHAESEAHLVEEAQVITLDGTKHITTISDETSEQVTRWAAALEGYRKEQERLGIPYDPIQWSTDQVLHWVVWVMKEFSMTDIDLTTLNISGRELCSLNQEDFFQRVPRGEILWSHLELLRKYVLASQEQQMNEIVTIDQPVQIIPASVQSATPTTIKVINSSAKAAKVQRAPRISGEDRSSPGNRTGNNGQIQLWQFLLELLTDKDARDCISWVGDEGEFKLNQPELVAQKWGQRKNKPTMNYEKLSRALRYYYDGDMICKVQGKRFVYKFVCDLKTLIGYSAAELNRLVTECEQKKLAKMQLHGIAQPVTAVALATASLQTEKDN
# Summary of the method: as §1
# ERG = molecular target: T4, ERG (Homo sapiens, UniProt P11308 1-479)
# T4 sequence: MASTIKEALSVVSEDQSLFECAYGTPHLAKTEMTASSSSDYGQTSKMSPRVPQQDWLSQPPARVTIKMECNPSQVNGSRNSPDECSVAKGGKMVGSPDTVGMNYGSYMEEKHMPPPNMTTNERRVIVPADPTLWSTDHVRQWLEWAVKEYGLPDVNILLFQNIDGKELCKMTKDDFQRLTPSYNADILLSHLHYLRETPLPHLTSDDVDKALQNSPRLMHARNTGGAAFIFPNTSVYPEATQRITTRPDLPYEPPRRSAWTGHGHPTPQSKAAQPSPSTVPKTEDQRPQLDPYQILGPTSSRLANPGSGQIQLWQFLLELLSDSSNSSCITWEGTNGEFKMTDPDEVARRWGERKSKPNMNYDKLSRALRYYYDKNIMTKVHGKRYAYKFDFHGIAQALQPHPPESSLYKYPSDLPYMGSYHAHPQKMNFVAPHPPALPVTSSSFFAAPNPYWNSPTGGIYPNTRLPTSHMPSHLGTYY
# Summary of the method: as §1
# ELF1 = ELF1 (Homo sapiens, UniProt P32519 1-619)
# Summary of the method: as §1
# EHF = molecular target: T5, EHF (Homo sapiens, UniProt Q9NZC4 1-300)
# T5 sequence: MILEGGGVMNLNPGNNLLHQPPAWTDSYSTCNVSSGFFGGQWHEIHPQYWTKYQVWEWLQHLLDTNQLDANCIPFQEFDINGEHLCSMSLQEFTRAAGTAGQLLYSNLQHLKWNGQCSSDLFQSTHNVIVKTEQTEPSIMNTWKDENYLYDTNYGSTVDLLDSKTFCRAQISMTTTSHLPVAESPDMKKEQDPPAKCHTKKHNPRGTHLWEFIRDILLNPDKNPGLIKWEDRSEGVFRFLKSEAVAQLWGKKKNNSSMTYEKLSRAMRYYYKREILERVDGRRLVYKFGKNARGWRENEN
# Summary of the method: as §1
# SPI1 = SPI1 (Homo sapiens, UniProt P17947 1-270)
# Summary of the method: as §1
# SPIB = SPIB (Homo sapiens, UniProt Q01892 1-262)
# Summary of the method: as §1
# ELK3 = molecular target: T6, ELK3 (Homo sapiens, UniProt P41970 1-407)
# T6 sequence: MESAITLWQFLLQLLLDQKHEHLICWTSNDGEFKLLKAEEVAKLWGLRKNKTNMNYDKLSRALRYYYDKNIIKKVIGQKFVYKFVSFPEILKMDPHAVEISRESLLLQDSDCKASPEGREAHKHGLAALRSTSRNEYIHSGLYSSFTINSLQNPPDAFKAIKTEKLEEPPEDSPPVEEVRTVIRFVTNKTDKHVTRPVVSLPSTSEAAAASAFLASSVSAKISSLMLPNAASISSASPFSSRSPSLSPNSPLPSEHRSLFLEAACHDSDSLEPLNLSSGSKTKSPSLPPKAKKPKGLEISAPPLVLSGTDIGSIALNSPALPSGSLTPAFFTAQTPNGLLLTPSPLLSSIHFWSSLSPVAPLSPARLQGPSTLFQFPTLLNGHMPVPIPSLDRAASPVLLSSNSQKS
# Summary of the method: as §1
# Sequence of SPIB (Q01892 whole entry): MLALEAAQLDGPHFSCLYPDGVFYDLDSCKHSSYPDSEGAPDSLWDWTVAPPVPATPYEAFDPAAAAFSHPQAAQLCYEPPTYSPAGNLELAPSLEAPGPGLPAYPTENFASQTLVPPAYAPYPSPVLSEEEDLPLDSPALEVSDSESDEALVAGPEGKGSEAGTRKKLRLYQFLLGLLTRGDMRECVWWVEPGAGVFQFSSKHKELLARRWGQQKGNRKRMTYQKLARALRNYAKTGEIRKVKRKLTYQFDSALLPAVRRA
# Sequence of ELF1 (P32519 whole entry): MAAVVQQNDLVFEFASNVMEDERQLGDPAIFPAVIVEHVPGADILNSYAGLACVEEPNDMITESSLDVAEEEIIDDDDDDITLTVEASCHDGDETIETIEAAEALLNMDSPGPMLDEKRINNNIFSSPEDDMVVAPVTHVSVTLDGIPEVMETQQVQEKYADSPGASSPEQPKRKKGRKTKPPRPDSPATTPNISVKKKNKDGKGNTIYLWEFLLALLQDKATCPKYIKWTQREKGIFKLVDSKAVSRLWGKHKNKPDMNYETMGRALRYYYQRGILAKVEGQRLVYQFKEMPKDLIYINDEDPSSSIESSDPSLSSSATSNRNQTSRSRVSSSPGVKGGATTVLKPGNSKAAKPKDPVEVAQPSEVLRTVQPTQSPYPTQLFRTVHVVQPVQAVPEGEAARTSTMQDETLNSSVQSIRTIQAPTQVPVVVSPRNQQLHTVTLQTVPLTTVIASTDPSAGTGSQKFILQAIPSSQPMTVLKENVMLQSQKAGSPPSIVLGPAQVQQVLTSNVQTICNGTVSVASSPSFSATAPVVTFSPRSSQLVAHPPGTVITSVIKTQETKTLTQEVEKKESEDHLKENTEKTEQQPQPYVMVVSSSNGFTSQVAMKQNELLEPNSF
sequence,measurement,setting,value
TTCCCA,binding signal,FLI1,"1.18 fold enrichment (6-mer frequency, TF over GST control)"
same,binding signal,ELK1,"1.3 fold enrichment (6-mer frequency, TF over GST control)"
same,binding signal,GABPA,"1.2 fold enrichment (6-mer frequency, TF over GST control)"
same,binding signal,ERG,"1.3 fold enrichment (6-mer frequency, TF over GST control)"
same,binding signal,ELF1,"1.3 fold enrichment (6-mer frequency, TF over GST control)"
same,binding signal,EHF,"1.34 fold enrichment (6-mer frequency, TF over GST control)"
same,binding signal,SPI1,"1.28 fold enrichment (6-mer frequency, TF over GST control)"
same,binding signal,SPIB,"1.34 fold enrichment (6-mer frequency, TF over GST control)"
same,binding signal,ELK3,"1.17 fold enrichment (6-mer frequency, TF over GST control)"
